# Measurements from the supplement of paper PMC7156485.
# Test system: TDF
# Assay: H1.0 immunofluorescence intensity relative to DMSO (% of DMSO); higher = stronger H1.0 induction, active = 120 or more
# Details: concentration: 10 µM; 24 h
# Outline: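 For HCC1569 and TDF cells, compounds at 10 µM were applied for 24 h at 37 °C in triplicate in 384-well plates. Cells were fixed in 3.7% formaldehyde, stained for H1.0 and with DAPI, and imaged at ×10 over six fields per well. The endpoint, H1.0 nuclear intensity or cell number, is shown as percent of the plate control using the median of replicates. Positional effects were smoothed for HCC1569 only.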
# 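Also: TDF is a line of transformed human dermal fibroblasts of mesenchymal origin.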
row,Structure (SMILES),H1.0 immunofluorescence intensity
1,CCc1nc(-c2cccc(C)c2)c(-c2ccnc(NC(=O)c3ccccc3)c2)s1,87.8 (inactive)
2,CC1(C)C=Cc2c(ccc3c2OC[C@@H](c2ccc(O)cc2O)C3)O1,101 (inactive)
3,O=C(Nc1ccccc1)c1cc([N+](=O)[O-])ccc1Cl,100 (inactive)
4,COC1C=COC2(C)Oc3c(C)c(O)c4c(O)c(cc([O-])c4c3C2=O)NC(=O)C(C)=CC=CC(C)C(O)C(C)C(O)C(C)C(OC(C)=O)C1C.[Na+] (stereo unspecified),102 (inactive)
5,CC1=C(CC(=O)O)c2cc(F)ccc2C1=Cc1ccc(S(C)(=O)=O)cc1 [Sulindac sulfone],100 (inactive)
6,COc1ccc2c(c1)c(CC(=O)O)c(C)n2Cc1ccc(F)cc1 [1-(4-Fluorobenzyl)-5-methoxy-2-methylindole-3-acetic acid],95.4 (inactive)
7,CCC1C(=O)OCC1Cc1cncn1C.O=[N+]([O-])O (stereo unspecified) [Pilocarpine nitrate],98.7 (inactive)
8,CN(C)CCCOC1C(C(O)CO)OC2OC(C)(C)OC21.Cl (stereo unspecified) [Amiprilose hydrochloride],82.4 (inactive)
9,O=C(O)CCCc1c[nH]c2ccccc12 [Indole-3-butyric acid],98.4 (inactive)
10,C=C1CCC(O)CC1=CC=C1CCCC2(C)C1CCC2C(C)CCCC(C)(C)O (stereo unspecified) [Calcifediol],99.9 (inactive)
11,CNC(=O)c1ccccc1Sc1ccc2c(C=Cc3ccccn3)n[nH]c2c1 [Axitinib],99.1 (inactive)
12,O=C1CC(c2ccc(O)c(O)c2)Oc2cc(OC3OC(CO)C(O)C(O)C3O)cc(O)c21 (stereo unspecified) [Eriodictyol-7-O-glucoside],97.7 (inactive)
13,OC1CCN2Cc3ccccc3N=C12 (stereo unspecified) [Vasicine],98.7 (inactive)
14,O=C1NC(=O)c2c1c(-c1ccccc1)cc1[nH]c3ccc(O)cc3c21,101 (inactive)
15,CCCCCCCCC=CCCCCCCCCCCCCCC(=O)O [15(Z)-Tetracosenoic acid],94.8 (inactive)
16,CC1=NS(=O)(=O)c2cc(Cl)ccc2N1 [Diazoxide],101 (inactive)

row,Structure (SMILES),H1.0 immunofluorescence intensity
1,O=C1Cc2c([nH]c3ccc(Br)cc23)-c2ccccc2N1 [Kenpaulone],89.8 (inactive)
2,"CC(C)(C)C1(O)CCN2CC3c4ccccc4CCc4cccc(c43)C2C1.Cl (single isomer, unassigned; (+)) [(+)-Butaclamol hydrochloride]",126 (active)
3,Cc1cc(C)c(C=C2C(=O)Nc3ccccc32)[nH]1 [VEGF Receptor 2 Kinase Inhibitor III],91.1 (inactive)
4,NC(N)=NCc1cccc(I)c1.NC(N)=NCc1cccc(I)c1.O=S(=O)(O)O [m-Iodobenzylguanidine hemisulfate],98.1 (inactive)
5,CCCCCCCCCCOCCC(=O)O [4-Oxatetradecanoic acid],95.6 (inactive)
6,O=C(CCCc1ccc(-c2ccccc2F)cc1)Nc1ccc(O)cc1 [MK2a Inhibitor],157 (active)
7,CCCOc1ccc(C=C2SC(=O)NC2=O)cc1 [PIM1/2 Kinase Inhibitor VI],103 (inactive)
8,C=C1C(=O)OC2C1CCC(=C)C1CCC(=C)C12 (stereo unspecified) [Dehydrocostus lactone],110 (inactive)
9,NC(=O)C(=O)[O-].[Na+] [Sodium Oxamate],94 (inactive)
10,"CCCC1=C(c2ccc(O)cc2)N(c2ccc(O)cc2)NC1=C1C=CC(=O)C=C1 [1,3,5-tris(4-hydroxyphenyl)-4-propyl-1H-pyrazole]",92.5 (inactive)
11,C=CC1CN2CCC1CC2C(O)c1ccnc2ccc(OC)cc12.Cl.O.O (stereo unspecified),98.1 (inactive)
12,CCCCCCCCCCCCCCCCCCOCC(COP(=O)([O-])OCC[N+](C)(C)C)OC(C)=O (stereo unspecified),92.5 (inactive)
13,COc1cc(C(=O)NS(=O)(=O)c2ccccc2C)ccc1Cc1cn(C)c2ccc(NC(=O)OC3CCCC3)cc12 [Zafirlukast],90.1 (inactive)
14,OC1(c2ccc(Cl)cc2)CCN(Cc2c[nH]c3ccccc23)CC1,106 (inactive)
15,O=C1CC(c2ccc(O)cc2)Oc2cc(O)cc(O)c21 (stereo unspecified) [Naringenin],90.6 (inactive)
